# A selection: hits, their analogues and other compounds. The true share with any hit is near 2.9%.
# PME-1 primary = PME-1 (human) inhibition. Q9Y570. inhibition, % at 5.9 µM. recombinant PME-1, FP-Rh probe fluorescence polarization. 320,000 tested, 0.53% active;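 active = inhibition above the campaign mean of all compounds plus 3 SD, cut at about 26% in these data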;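 note: competitive labeling of PME-1 active site by serine hydrolase directed probe; 0% = PME-1 with DMSO and 100% = wells lacking PME-1 enzyme; inhibitors block probe labeling so polarization falls and inhibition rises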
# PAFAH1B2 FP inh = inhibitors of human PAFAH1B2; 340,000 tested, 1.2% active; inhibition, % at 3.39 µM; P68402; AID 492953; recombinant PAFAH1B2, FP-rhodamine activity probe, fluorescence polarization;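 active = inhibition above the mean of all tested compounds plus 3 SD, cut at about 24% in these data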;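 note: 0% = enzyme with DMSO and 100% = wells lacking PAFAH1B2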
# pPAFAH FP inh = inhibitors of human plasma PAF acetylhydrolase (pPAFAH) | Q13093 | recombinant pPAFAH, FP-rhodamine probe fluorescence polarization | inhibition, % at 3.39 µM | 330,000 tested, 1.5% active;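 active = inhibition above the mean inhibition across the screen plus 3 SD, cut at about 25% in these data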;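 note: inhibitors block binding of the rhodamine activity-based probe so polarization drops; 0% = enzyme with DMSO and 100% = wells lacking pPAFAH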
# Target sequence (Q13093 whole entry, looked up): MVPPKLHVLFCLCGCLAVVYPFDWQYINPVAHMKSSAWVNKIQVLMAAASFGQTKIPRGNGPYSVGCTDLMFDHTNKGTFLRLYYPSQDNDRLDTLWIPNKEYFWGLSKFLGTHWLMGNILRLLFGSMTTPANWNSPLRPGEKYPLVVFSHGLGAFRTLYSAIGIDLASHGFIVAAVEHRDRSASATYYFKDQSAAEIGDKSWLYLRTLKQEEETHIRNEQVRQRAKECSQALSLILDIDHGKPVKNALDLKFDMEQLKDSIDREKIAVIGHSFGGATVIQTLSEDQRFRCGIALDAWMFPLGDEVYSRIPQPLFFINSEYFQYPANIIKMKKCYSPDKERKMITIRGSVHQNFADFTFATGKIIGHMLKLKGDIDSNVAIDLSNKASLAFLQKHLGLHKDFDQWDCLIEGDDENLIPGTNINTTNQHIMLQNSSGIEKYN
# PAFAH1B3 inh = PAFAH1B3 (human) inhibition | recombinant PAFAH1B3, FP-rhodamine probe, fluorescence polarization | inhibition, % at 3.39 µM | 340,000 tested, 0.28% active | AID 492972;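 active = inhibition above the screen-wide average of all tested compounds plus 3 SD, cut at about 25% in these data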;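 note: 0% = enzyme with DMSO only and 100% = wells lacking PAFAH1B3 protein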
# PAFAH2 inh = inhibitors of human PAFAH2; inhibition, % at 3.39 µM; AID 492956; recombinant PAFAH2, FP-rhodamine activity probe, fluorescence polarization; 340,000 tested, 0.99% active;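 active = inhibition above the mean over all tested compounds plus 3 SD, cut at about 30% in these data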;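 note: inhibitors block probe labeling of enzyme so polarization drops; 0% = enzyme with DMSO and 100% = wells lacking PAFAH2 protein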
# Fam108B counter = counter-screen for RBBP9 inhibitors: inhibitors of mouse Fam108B | 300,000 tested, 0.33% active | recombinant Fam108B, FP-Rh probe fluorescence polarization | AID 1947 | inhibition, % at 9.51 µM;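 active = inhibition above the screen mean inhibition plus 3 SD, computed separately per campaign, cut at about 18% in these data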;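 note: inhibitors lower polarization as less probe binds the enzyme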
# PAFAH2 confirm = PAFAH2 (human) inhibition, confirmed; shares compounds with PAFAH2 inh; 2,300 tested, 65% active; AID 493030; inhibition, % at 3.39 µM; recombinant PAFAH2, FP-rhodamine activity probe, fluorescence polarization;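 active = mean inhibition over three repeats above a set limit taken from the earlier primary screen, cut at about 30% in these data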;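 note: inhibitor blocks binding of rhodamine activity probe so polarization falls; 0% = enzyme with DMSO and 100% = wells lacking PAFAH2 protein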
# * = called active by the depositor; . = no result shown.
SMILES,PME-1 primary,PAFAH1B2 FP inh,pPAFAH FP inh,PAFAH1B3 inh,PAFAH2 inh,Fam108B counter,PAFAH2 confirm
COc1cc(NC(=O)Nc2cccc(Cl)c2)c(C(=O)O)cc1OC,-3,11,10,3,32*,-3,22
O=C(COC(=O)c1ccc(CN2CCCC2=O)cc1)Nc1ccc(F)cc1,2,0,8,6,85*,.,86*
COc1cc(OC)cc(C(=O)Nc2cc(C)nn2-c2ccccc2)c1,0,-3,2,9,-9,11,.
O=C(Nc1nnc(SCc2ccccc2Cl)s1)C1COc2ccccc2O1 (stereo unspecified),-7,11,5,5,52*,-1,41*
Brc1ccc(Br)c2cnccc12,.,5,.,9,5,.,.
Cc1ccc(S(=O)(=O)N(CC(=O)Nc2ccccc2C(=O)O)c2cccc(Cl)c2C)cc1,-8,10,-5,-10,32*,-4,29
CC(C)(C)c1ccc(OC(=O)N2CCOCC2)cc1,-2,-5,21,2,30*,4,38*
CCOc1ccc(S(=O)(=O)/N=C(/Nc2ccc(C(C)=O)cc2)c2ccccc2)cc1,.,-1,8,9,57*,.,41*
Nc1ccc(C(=O)OCc2nc3cc4ccccc4cc3[nH]2)cc1,24,2,12,7,85*,8,83*
Cc1ccc(NC(=O)COC(=O)c2nn(-c3ccc(Cl)cc3)cc2O)cc1,.,-3,2,-1,-7,.,.
CCN1C[C@@H]2[C@@H]3C(=O)N(C)C(=O)[C@@H]3[C@](Cc3ccccc3)(C1=O)N2C(=O)c1ccc(F)cc1,.,1,.,8,-1,.,.
COc1ccc(S(=O)(=O)Oc2ccc(C(=S)N3CCOCC3)cc2OC)cc1,5,4,-2,12,-2,-1,.
COc1ccc(C(=O)NCC(=O)OCC(=O)Nc2ccc(C)c(S(=O)(=O)N(C)C)c2)cc1OC,2,5,-3,5,41*,-3,23
CCCNC(=O)C1CC(=O)N(c2ccc(OCc3ccc(F)cc3)cc2)C1 (stereo unspecified),0,0,4,-6,3,1,.
Cn1nccc1C(=O)N(CCN1CCCCC1)CC1CCCN(C2CCCC2)C1 (stereo unspecified),2,5,1,2,0,3,.
O=C(COC(=O)/C=C/c1ccco1)NC1CCCCC1,-5,1,7,4,77*,.,82*
CC(C)n1nc(C(=O)Nc2nnc(SCc3c(Cl)cccc3Cl)s2)c2ccccc2c1=O,-3,-1,1,-7,40*,-5,66*
Cc1cc(C(=O)OCC(=O)NC2(C#N)CCCCC2)c(C)o1,-2,3,8,7,75*,.,75*
Cc1sc2nc(-c3ccccc3)oc(=O)c2c1C,-2,2,3,6,81*,0,65*
Cc1sc(NC(=O)C2CCCCC2C(=O)O)c(C(N)=O)c1-c1ccccc1 (stereo unspecified),2,1,5,4,-1,-3,.
COc1ccc2[nH]c3c(c2c1)CCN1C(=O)C(CC(=O)NC/C=C(\C)CCC=C(C)C)C[C@H](C(=O)N2CCOCC2)[C@@]31CCC1CCCC1 (stereo partly specified),.,2,-4,7,-4,.,.
N/C(=N\OC(=O)c1ccc2c(c1)OCO2)c1ccc(Cl)cc1,-1,-4,3,9,33*,6,30*
O=C(COC(=O)c1cc2c(s1)CCCC2)Nc1ccc(Cl)cn1,-2,-3,0,2,30*,0,33*
O=C(NCC(c1ccco1)N1CCCCC1)c1ccc([N+](=O)[O-])s1 (stereo unspecified),.,.,8,.,.,.,.
CC(=O)C1=C(O)C(=O)N(c2cc(C(C)(C)C)on2)C1c1ccc(Br)cc1 (stereo unspecified),-2,14,7,7,34*,0,23
SMILES,PME-1 primary,PAFAH1B2 FP inh,pPAFAH FP inh,PAFAH1B3 inh,PAFAH2 inh,Fam108B counter,PAFAH2 confirm
CCOC(=O)c1c(C)[nH]c(C(=O)OCC(=O)NC(C)(C)C)c1C,-4,2,3,-1,19,-1,.
Cc1ccc(C(=O)OCC(=O)NC2CCCCC2)o1,1,4,8,5,68*,1,46*
Cc1ccc(C(=O)OCC(=O)Nc2ccccc2)cc1S(=O)(=O)N1CCCCC1,3,5,14,-3,50*,.,36*
COc1cccc(C(=O)N(Cc2ccco2)c2c(N)n(Cc3ccccc3)c(=O)[nH]c2=O)c1,2,20,6,6,5,.,.
CC(=O)Oc1ccc(N(C(C)=O)S(=O)(=O)c2cccs2)cc1,10,8,3,5,0,1,.
Cc1cc(C(=O)CN2C(=O)NC3(CCCc4sccc43)C2=O)c(C)n1-c1ccccc1 (stereo unspecified),-1,7,20,-1,-1,-9,.
COc1cc(/C=C/C(=O)OCC(=O)Nc2ccc3c(c2)OCCO3)ccc1O,-9,3,10,0,75*,-2,80*
C/C=C/C(=O)OCC(=O)Nc1ccc(C)c(S(=O)(=O)N(C)C)c1,-6,7,4,1,57*,-5,48*
O=C(COC(=O)c1ccc(O)cc1)NCC1COc2ccccc2O1 (stereo unspecified),4,-3,3,4,32*,.,27
CCCc1c(OCCCOc2ccc(OCC(=O)O)cc2)ccc(C(C)=O)c1O,-7,2,12,0,-3,0,.
COc1cc(OC)cc(N(C(=O)CNC(=O)c2ccco2)C(C(=O)NCC2CCCO2)c2ccccc2)c1 (stereo unspecified),-2,5,-4,4,14,6,.
CCOC(=O)[C@@H]1[C@H]2COc3ccc(Br)cc3[C@H]2N2C(=O)N(c3ccc(C(F)(F)F)cc3)C(=O)[C@]12C,.,-5,2,8,1,.,.
O=C(COC(=O)c1ccc(F)cc1)NCC1CCCCC1,.,1,7,3,77*,.,60*
COCCN(C(=O)COC(=O)C(C)(C)Oc1ccc(Cl)cc1)c1c(N)n(Cc2ccccc2)c(=O)[nH]c1=O,.,8,.,9,0,.,.
NS(=O)(=O)c1ccc(NS(=O)(=O)c2ccc(C3CNC(=O)C3)cc2)cc1 (stereo unspecified),-2,8,-9,9,10,-5,.
CCCCCCCC(=O)NNC(=O)c1c(O)c2ccccc2[nH]c1=O,1,9,1,-3,-1,3,.
CCOc1ccc(S(=O)(=O)/N=C(/Nc2ccc(OC)cc2)c2ccccc2)cc1,4,0,7,8,52*,-2,41*
CC(C)(C)c1ccc(/C=N/OCC(=O)NCc2ccccc2)cc1,-4,23,5,-3,5,0,.
Cc1ccc(NC(=O)COC(=O)c2ccc(NC(=O)CC#N)cc2)cc1S(=O)(=O)N1CCOCC1,.,-13,-9,-28,57*,.,64*
Cc1cccc(N2C(=O)N3[C@H](c4ccc(Br)cc4)[C@@H]4C(=O)N(C(C)(C)C)C(=O)[C@@H]4[C@]3(C)C2=O)c1,0,-3,3,6,-2,2,.
CC(C)(C)c1ccc(C(=O)Nc2cccc3ncccc23)cc1,-5,3,1,0,0,-2,.
